Records with an inconclusive call do not appear. The source made the active and inactive calls. The call rests on the fitted dose curve; in most records, active means well fitted inhibition curve with a large enough effect; inconclusive means small, poorly fitted or top-dose-only effect; inactive means no such curve, though single readings can be large or run the other way.

Chain of N-terminal Xaa-Pro-Lys N-methyltransferase 1 (Homo sapiens) (Q9BV86 whole entry, looked up): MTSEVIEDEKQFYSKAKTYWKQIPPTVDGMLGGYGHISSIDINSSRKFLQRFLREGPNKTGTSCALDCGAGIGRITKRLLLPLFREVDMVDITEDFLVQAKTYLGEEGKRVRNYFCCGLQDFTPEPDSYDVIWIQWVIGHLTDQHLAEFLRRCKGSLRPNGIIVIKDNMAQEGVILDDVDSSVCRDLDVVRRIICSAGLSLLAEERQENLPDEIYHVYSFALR

The target in this test is N-terminal Xaa-Pro-Lys N-methyltransferase 1 (Homo sapiens) (UniProt Q9BV86). The test is described as follows: qHTS Assay for Inhibitors of N-terminal methyltransferase 1 (NTMT1): MTaseGlo Assay Confirmatory Screen, Round 1. Particulars: Recombinant NTMT1, MTase-Glo SAH luminescence; series mostly up to 57.1 µM; activity change, negative = inhibition: at the top concentration. From the text:
Assay Submitter (PI): Rong Huang Ph.D, Purdue University, West Lafayette, IN 47907 The N-terminal methytransferase 1 is the first methyltransferase that methylates protein alpha-N-amines and plays an important role in regulating cell mitosis, chromatin interactions and DNA repair. It is observed to be over-expressed in various cancer patient tissues like malignant melanoma and colorectal cancer tissues. Knockdown of NTMT1 in cancer cells causes cell mitotic defects and enhances sensitivity to DNA damaging chemotherapeutics. […] These critical cellular processes in which NTMT1 is implicated, coupled with emerging links to cellular dysfunction, strengthen the inference that NTMT1 is a compelling novel anticancer target. Progress have been made in understanding the molecular properties of NTMT1 and the biological consequences of protein alpha-N-terminal methylation, but there are no specific small molecule probes available for NTMT1 to fully characterize its MTase activity. To address this unmet need, a panel of assay is created and established to enable quantitative high-throughput screening (qHTS) for novel, potent, and selective small molecule NTMT1 inhibitors. Two orthogonal qHTS that use different reagents (ThioGlo vs. MTaseGlo) are developed for primary robotic screening against the NCATS chemical library of more than 400,000 small molecules. Identified inhibitors are reacquired, validated, and further characterized. MTaseGlo Assay is a luminescence screen that measure the activity of methyltransferases based on the reaction product S-adenosyl homocysteine (SAH). The substrate SAM is converted to SAH upon enzyme activation. MTase-Glo reagent and detection solution convert SAH to ATP and measure the light from the luciferase reaction. […] Early Translation Branch (ETB) National Center for Advancing Translational Sciences (NCATS) National Institute of Health (NIH)
Materials: NTMT1 enzyme, substrate SPKRIA, control peptide RCC1-6 is provided by the Huang laboratory. MTaseGlo Assay: In brief, 3 µL of enzyme mixture (final concentrations of 125 nM and 100 µM for NTMT1 and SAM, respectively) into all wells of a 1,536-well solid-bottom white plate (Greiner Bio One, Monroe, NC). 23 nL of DMSO or Ac-RCC1-10 (final concentration range 234 nM to 143 microM) was transferred via Wako Pin-tool (Wako Automation, Richmond, VA) and incubated (RT) for ~15 minutes. Next, 1 µL of substrate (final concentration 1 µM) or buffer was dispensed, and the reaction proceeded for 30 minutes (RT, protected from light) followed by a 1 microL addition of [5X] MTase-Glo Reagent(R). Samples were incubated (RT, protected from light) for 30 minutes to allow for SAH to be converted to ADP, followed by a 5 microL addition of [1X] MTase-Glo Detection Solution(R) to allow for ADP to be converted to ATP, which was then detected with a luciferase reaction. Samples were centrifuged for 15 seconds at 1,000 RPM's, followed by a RT incubation for 30 minutes. Plates were then read using Luminescence optics on a ViewLux detector. Data were normalized to no-enzyme (0% activity) and no-inhibitor (DMSO; 100%) controls, and the resulting percent inhibition data were fitted to a 4-parameter Hill equation using Graphpad Prism.
`Nc1ncnc2c1ncn2[C@@H]1O[C@@H]2COP(O)(=S)O[C@H]2[C@H]1O` (stereo partly drawn): the “activity change, negative = inhibition” value is 2.01% (inactive).

Take `Nc1ncnc2c1ncn2[C@@H]1O[C@H](COP(=O)(O)OP(=O)(O)OP(=O)(O)O)[C@H]2OC3(O[C@H]21)C([N+](=O)[O-])=CC(=[N+]([O-])[O-])C=C3[N+](=O)[O-]` (stereo partly drawn): the “activity change, negative = inhibition” value is 481% (inactive).

`Nc1ncnc2c1nc(Sc1ccc(Cl)cc1)n2[C@@H]1O[C@@H]2COP(O)(=S)O[C@H]2[C@H]1O` (stereo partly drawn): the “activity change, negative = inhibition” value was 11.2% (inactive).

As for `CCN(CC)c1ncnc2c1ncn2[C@@H]1O[C@H](COP(=O)(O)OP(=O)(O)C(Br)(Br)P(=O)(O)O)[C@@H](O)[C@H]1O`, the “activity change, negative = inhibition” value is 6% (inactive).

Turning to `CCNC(=O)[C@H]1O[C@@H](n2cnc3c(N)ncnc32)[C@H](O)C1O` (stereo partly drawn), the “activity change, negative = inhibition” value is -1.75% (inactive).

For the compound `COc1cc2nc(N3CCCN(C)CC3)nc(N(C)C3CCN(C)CC3)c2cc1OC`, the “activity change, negative = inhibition” value is -10.2% (inactive).

Regarding `Nc1ncnc2c1ncn2[C@@H]1O[C@@H]2CO[P@](=O)(S)O[C@H]2[C@H]1O`, the “activity change, negative = inhibition” value was -6.04% (inactive).

As to `Nc1ncnc2c1ncn2[C@@H]1O[C@H](COP(=O)(O)CP(=O)(O)O)[C@@H](O)[C@H]1O`, the “activity change, negative = inhibition” value was 4.38% (inactive).

The record behind these values is PubChem BioAssay AID1347145 (National Center for Advancing Translational Sciences (NCATS), 2019).
